The record followed here is PubChem BioAssay (NCI).

Test systems include NCI-H226 lung; NCI-H322M lung; HOP-62 NSCLC; NCI-H460 lung; HOP-92 NSCLC; NCI-H522 lung; A549/ATCC NSCLC; 786-0 renal; COLO 205 colon; DU-145 prostate.
Test in all cases: NCI-60 one-dose screen, 48 h (100 = growth as untreated, 0 = no growth, -100 = all killed)
What all share (details): 10 µM unless noted

Each structure is given as a SMILES string. Compounds without any hit were thinned out: in the full panel of roughly 83,000, 20% have a hit.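 Step 1: grow cells in 96-well plates. Step 2: add test compound at a single concentration. Step 3: incubate 48 h. Step 4: record percent growth.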 A number with no mark means an inactive call. The source made the active and inactive calls. Rule for the calls: active = growth percent below 10; inactive = the rest.

With `COc1cc2nc(-c3ccc(Cl)cc3)cc(OCCCNCC3CCCO3)c2cc1OC` (stereo not given), the growth is 75.8% in the assay on NCI-H226 lung; 66.7% in the assay on NCI-H322M lung; 64.3% in the assay on HOP-62 NSCLC; 30.2% in the assay on NCI-H460 lung; 35.4% in the assay with HOP-92 NSCLC; 45.1% in the assay on NCI-H522 lung. For the same compound, the growth in the assay with A549/ATCC NSCLC is 53.2%; with 786-0 renal, 43.3%; with COLO 205 colon, 33.5%; with DU-145 prostate, 49.2%.

`COc1ccc(NC2=CC(=O)C(C)=C(C)C2=O)cc1`: the growth is 97.2% in the assay on NCI-H226 lung; 103% in the assay with NCI-H322M lung; 99.7% with HOP-62 NSCLC; 99.6% in the assay on NCI-H460 lung; 172% in the assay on HOP-92 NSCLC; 82.5% with NCI-H522 lung. For the same compound, the growth is 97.3% in the assay on A549/ATCC NSCLC, 90.5% in the assay on 786-0 renal, 107% in the assay on COLO 205 colon and 105% in the assay with DU-145 prostate.

As to `COc1ccc(/C=C2\SC(=Nc3cc(C)[nH]n3)NC2=O)cc1`, the growth is 86.8% in the assay with NCI-H226 lung; 91.9% in the assay on NCI-H322M lung; 85.2% in the assay with HOP-62 NSCLC; 102% in the assay on NCI-H460 lung; 68.5% in the assay with HOP-92 NSCLC; 97.4% in the assay on NCI-H522 lung. The growth in the assay with A549/ATCC NSCLC was 102%; in the assay with 786-0 renal, 99.8%; in the assay on COLO 205 colon, 90.8%; in the assay with DU-145 prostate, 101%.

On to `COc1ccc(NC2=C(Cl)C(=O)C(C)=C(C)C2=O)cc1OC`, for which the growth with NCI-H226 lung was 92.6%; in the assay with NCI-H322M lung it was 101%; in the assay with HOP-62 NSCLC, 99.6%; in the assay on NCI-H460 lung, 96%; with HOP-92 NSCLC it was 130%; in the assay with NCI-H522 lung, 84.7%. Moreover, the growth with A549/ATCC NSCLC was 87.2%; with 786-0 renal, 107%; in the assay on COLO 205 colon it was 110%; in the assay with DU-145 prostate, 104%.

With `COc1ccccc1C(=O)CSc1nc(Nc2ccc(S(N)(=O)=O)cc2)c2ccccc2n1`, the growth is 94.9% in the assay with NCI-H226 lung; 82.6% with NCI-H322M lung; 86.7% in the assay with HOP-62 NSCLC; 85.1% in the assay with NCI-H460 lung; 89.6% in the assay on HOP-92 NSCLC; 90.5% in the assay with NCI-H522 lung. In addition, the growth with A549/ATCC NSCLC was 98.5%; in the assay with 786-0 renal, 91%; with COLO 205 colon, 107%; in the assay on DU-145 prostate it was 96.9%.

Consider `C#Cc1nc(C2=C(C)C(O)/C(=N/O)C2)cs1` (stereo not given), for which the growth is 107% in the assay on NCI-H226 lung; 102% in the assay on NCI-H322M lung; 111% in the assay on HOP-62 NSCLC; 104% in the assay with NCI-H460 lung; 41.8% with HOP-92 NSCLC; 15.5% in the assay with NCI-H522 lung. Moreover, the growth was 96.5% in the assay with A549/ATCC NSCLC, -92.2% (active) with 786-0 renal, 128% in the assay on COLO 205 colon and 87% in the assay on DU-145 prostate.

Turning to `Cn1c(SCC(=O)Nc2ccc(-c3nc4ccc([N+](=O)[O-])cc4[nH]3)cc2)nc2ccccc2c1=O`, the growth in the assay with NCI-H226 lung is 37.9%; in the assay with NCI-H322M lung, 68.6%; in the assay with HOP-62 NSCLC it was 94.9%; with NCI-H460 lung, 82.3%; with HOP-92 NSCLC it was 59.5%; in the assay with NCI-H522 lung, 74.1%. Also, the growth in the assay with A549/ATCC NSCLC was 89.5%; in the assay on 786-0 renal it was 81.5%; with COLO 205 colon, 98.4%; with DU-145 prostate, 90.6%.

For the compound `Cn1ccnc1C(=O)/C=C/c1ccc(NC(=O)Nc2ccc(F)cc2)cc1`, the growth in the assay on NCI-H226 lung is 63.3%; with NCI-H322M lung, 49.5%; in the assay with HOP-62 NSCLC it was 31%; in the assay with NCI-H460 lung, 7.07% (active); in the assay with HOP-92 NSCLC, 78.2%; with NCI-H522 lung, 14.7%. In addition, the growth in the assay with A549/ATCC NSCLC was 36.4%; with 786-0 renal it was 27.3%; in the assay with COLO 205 colon it was 49.5%; with DU-145 prostate, 35.1%.

As for `O=C1c2c(c3c4cc(Br)ccc4[nH]c3c3ccc4ccccc4c23)C(=O)N1CCO`, the growth in the assay on NCI-H226 lung is 88.9%; with NCI-H322M lung it was 96.8%; with HOP-62 NSCLC, 96.3%; in the assay with NCI-H460 lung, 62.5%; in the assay with HOP-92 NSCLC, 103%; in the assay on NCI-H522 lung, 76.5%. The growth was 91.7% with A549/ATCC NSCLC, 100% in the assay on 786-0 renal, 92% with COLO 205 colon and 103% with DU-145 prostate.

Turning to `CN(C)c1ccc(/C=c2\sc3nc4ccccc4n3c2=O)cc1`, the growth in the assay on NCI-H226 lung is 105%; in the assay with NCI-H322M lung it was 90.8%; in the assay on HOP-62 NSCLC it was 108%; in the assay on NCI-H460 lung it was 105%; with HOP-92 NSCLC it was 103%; in the assay with NCI-H522 lung, 102%. The growth was 117% in the assay on A549/ATCC NSCLC, 98.5% in the assay with 786-0 renal, 111% with COLO 205 colon and 110% in the assay on DU-145 prostate.

As to `CC(=O)Oc1ccccc1C(=O)Nc1ccc(C(=O)/C=C/c2cccs2)cc1`, the growth with NCI-H226 lung was 116%; with NCI-H322M lung, 106%; with HOP-62 NSCLC, 101%; with NCI-H460 lung, 116%; in the assay on HOP-92 NSCLC it was 108%; in the assay with NCI-H522 lung, 102%. Also, the growth with A549/ATCC NSCLC was 104%; with 786-0 renal, 88.7%; with COLO 205 colon it was 126%; in the assay with DU-145 prostate, 113%.

On to `N/C(=N\c1nc2c(Cl)cc(Cl)cc2s1)C(Cl)(Cl)Cl`, for which the growth in the assay on NCI-H226 lung is 73.5%; in the assay on NCI-H322M lung, -55.6% (active); in the assay on HOP-62 NSCLC, 20.1%; with NCI-H460 lung it was -1.22% (active); in the assay on HOP-92 NSCLC it was 46.4%; with NCI-H522 lung, 82.4%. Besides, the growth was -12.9% (active) in the assay with A549/ATCC NSCLC, 85.4% in the assay on 786-0 renal, -16% (active) with COLO 205 colon and -27.8% (active) in the assay with DU-145 prostate.

As to `O=C1C2=C(C(=O)c3c(O)cccc31)C(c1ccco1)c1sc(=O)[nH]c1S2` (stereo not given), the growth was -20.7% (active) with NCI-H226 lung; -97.7% (active) in the assay with NCI-H322M lung; -72.2% (active) with HOP-62 NSCLC; -4% (active) with NCI-H460 lung; 69.5% with HOP-92 NSCLC; -5.29% (active) in the assay with NCI-H522 lung. Besides, the growth in the assay with A549/ATCC NSCLC is -47.7% (active); in the assay on 786-0 renal it was 62.3%; in the assay with COLO 205 colon, -89.4% (active); in the assay with DU-145 prostate, -93.9% (active).
